Results filed as inconclusive are left out. The source made the active and inactive calls. Unless noted, calls follow the shape of the dose curve; as a rule, active = well fitted curve in the direction sought with a large enough effect in the repeat runs; inconclusive = weak or mixed curves; inactive = no such curve, though single readings can be large; an effect the other way counts as inactive or inconclusive.
Legend:
[1] = qHTS assay for small molecule agonists of the p53 signaling pathway (AID 651631; calls by dose curve; also: nearly all actives have a fitted effect of over 15% in size)
Outline: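 Readout was fluorescence from the LiveBLAzer FRET substrate, applied for 2 h at room temperature after 16 h compound exposure at 37 °C. Cells were the p53RE-bla HCT-116 line, with beta-lactamase driven by p53 response elements.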

[2] = qHTS assay for small molecule agonists of the p53 signaling pathway - cell viability (AID 651633; calls by dose curve; also: series mostly up to about 83 µM; nearly all actives have a fitted effect of over 30% in size)
Outline: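 Viability counter-read: CellTiter-Glo luminescence (30 min, room temperature) in the same p53RE-bla plates. These plates had been exposed to compounds for 16 h at 37 C.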

[3] = qHTS assay for small molecules that induce genotoxicity in human embryonic kidney cells expressing luciferase-tagged ATAD5 - cell viability (AID 651634; calls by dose curve; also: nearly all actives have a fitted effect of over 25% in size)
Outline: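 Quantitative high-throughput format. HEK293T cells expressing ATAD5 fused to luciferase were plated at 2,000 cells/well and treated 15.5 hr with compound versus DMSO. Viability was determined by fluorescent live-cell protease substrate, 30 min at 37C.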

[4] = qHTS assay to test for compound auto fluorescence at 590 nm (red) in HepG2 cells (AID 720674)
Outline: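 1 hr compound incubation on HepG2 cells, 37 C, 5% CO2; plate read ex 540 nm / em 590 nm; intensities reported as Rose Bengal sodium equivalents.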

[5] = qHTS assay to test for compound auto fluorescence at 535 nm (green) in HepG2 cells (AID 720675)
[6] = qHTS assay to test for compound auto fluorescence at 460 nm (blue) in HEK293 cells (AID 720678)
Outline: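 Triamterene serves as the blue fluorophore standard. Compound signal at 405/460 nm is read in HEK293 wells (2,000 cells, 10% dialyzed FBS) after overnight treatment at 37C.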

[7] = qHTS assay to test for compound auto fluorescence at 590 nm (red) in HEK293 cells (AID 720679)
Outline: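 We plated HEK293 cells in 10% dialyzed FBS medium, let them adhere for 4-5 hr, then added 23 nL compound. Overnight at 37C and 5% CO2 preceded fluorescence measurement at 540/590nm.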

[8] = qHTS assay to test for compound auto fluorescence at 535 nm (green) in HEK293 cells (AID 720680)
[9] = qHTS assay to test for compound auto fluorescence at 460 nm (blue) in HEK293 cell free culture (AID 720681)
Outline: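 Blue fluorescence (Ex 405/Em 460 nm, triamterene-equivalent) was read immediately after pin transfer of compound or DMSO into medium (DMEM, 10% FBS) without cells.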

[10] = qHTS assay to test for compound auto fluorescence at 535 nm (green) in HEK293 cell free culture (AID 720682)
Outline: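 Compounds were pin-transferred into cell-free DMEM with 10% FBS, and green fluorescence was read at excitation 485 nm and emission 535 nm. Intensities were expressed as fluorescein-equivalent values.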

[11] = qHTS assay to test for compound auto fluorescence at 590 nm (red) in HEK293 cell free culture (AID 720683)
Outline: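 Red-channel autofluorescence of compounds in culture medium (DMEM, 10% FBS), no cells, measured at 540/590 nm. Rose Bengal sodium is the reference fluorophore for equivalence.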

[12] = qHTS assay to test for compound auto fluorescence at 590 nm (red) in HepG2 cell free culture (AID 720684)
Outline: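 No cells present: MEM + 10% FBS only. Compound pinned in, red label read (540/590 nm). Activity = fluorescence equivalent to Rose Bengal sodium.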

[13] = qHTS assay to test for compound auto fluorescence at 460 nm (blue) in HepG2 cell free culture (AID 720685)
Outline: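 Cell-free plates of MEM plus 10% FBS received 23 nL compound or DMSO vehicle; blue-channel (405/460 nm) intensity scored against triamterene as reference fluorophore.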

[14] = qHTS assay to test for compound auto fluorescence at 460 nm (blue) in HepG2 cells (AID 720687)
Outline: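 Blue-channel autofluorescence (Ex/Em 405/460 nm, triamterene-equivalent) was measured after 1 hr compound exposure at 37 C, 5% CO2. Cells were HepG2, plated overnight at 37 C in MEM plus 10% FBS.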

[15] = qHTS assay for small molecules that induce genotoxicity in human embryonic kidney cells expressing luciferase-tagged ATAD5 (AID 651632); also: nearly all actives have a fitted effect of over 15% in size
Outline: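 Test compounds were delivered by pin tool onto HEK293T reporter cells (2,000/well) expressing ATAD5 fused to luciferase. After 16 hr at 37C, 5% CO2, Amplite was added for 30 min at room temperature and luminescence was measured.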

[16] = qHTS assay for small molecule disruptors of the mitochondrial membrane potential - cell viability (AID 720634; calls by dose curve;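 also: human HepG2 liver cancer cells; series mostly up to about 83 µM; nearly all actives have a fitted effect of over 20% in size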)
Outline: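 Same-well counter-screen: following the MMP dye addition, CellTiter-Glo was added to 1 hr compound-treated HepG2 cells and luminescence read after 30 min at room temperature.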

[17] = qHTS assay to test for compound auto fluorescence at 535 nm (green) in HepG2 cell free culture (AID 720686)
[18] = molecular target: Glucocorticoid receptor (Homo sapiens) (UniProt P04150); test: qHTS assay to identify small molecule agonists of the glucocorticoid receptor (GR) signaling pathway (AID 720691; active = well fitted activation curve with a large enough effect in the signal ratio in the repeat runs, not every such curve was filed as active; the % refers to the signal ratio)
Outline: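 A HeLa cervical cancer line expressing GR and a glucocorticoid response element-driven beta-lactamase gene is treated with compounds for 18 h; LiveBLAzer B/G FRET substrate is then applied and fluorescence read.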

[19] = molecular target: Glucocorticoid receptor (Homo sapiens) (UniProt P04150); test: qHTS assay to identify small molecule antagonists of the glucocorticoid receptor (GR) signaling pathway (AID 720692; active = well fitted inhibition curve with a large enough effect in the signal ratio in the repeat runs, not every such curve was filed as active; the % refers to the signal ratio)
Outline: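 GRE-bla HeLa line, dex-stimulated (5 nM final). Compound exposure 18 h, 37 C. Beta-lactamase FRET read after 2 h RT substrate.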

[20] = qHTS assay for small molecule disruptors of the mitochondrial membrane potential (AID 720635)
Outline: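 Mitochondrial membrane potential tracked with Mito-MPS dye, red aggregates (ex 540/em 590 nm) against green monomers (ex 490/em 535 nm). Compound treatment 1 hr at 37C, dye 30 min in HepG2.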
% is scaled to controls: 0 for no effect and ±100 for the full control effect.

Chain of Glucocorticoid receptor (Homo sapiens) (P04150 whole entry, looked up): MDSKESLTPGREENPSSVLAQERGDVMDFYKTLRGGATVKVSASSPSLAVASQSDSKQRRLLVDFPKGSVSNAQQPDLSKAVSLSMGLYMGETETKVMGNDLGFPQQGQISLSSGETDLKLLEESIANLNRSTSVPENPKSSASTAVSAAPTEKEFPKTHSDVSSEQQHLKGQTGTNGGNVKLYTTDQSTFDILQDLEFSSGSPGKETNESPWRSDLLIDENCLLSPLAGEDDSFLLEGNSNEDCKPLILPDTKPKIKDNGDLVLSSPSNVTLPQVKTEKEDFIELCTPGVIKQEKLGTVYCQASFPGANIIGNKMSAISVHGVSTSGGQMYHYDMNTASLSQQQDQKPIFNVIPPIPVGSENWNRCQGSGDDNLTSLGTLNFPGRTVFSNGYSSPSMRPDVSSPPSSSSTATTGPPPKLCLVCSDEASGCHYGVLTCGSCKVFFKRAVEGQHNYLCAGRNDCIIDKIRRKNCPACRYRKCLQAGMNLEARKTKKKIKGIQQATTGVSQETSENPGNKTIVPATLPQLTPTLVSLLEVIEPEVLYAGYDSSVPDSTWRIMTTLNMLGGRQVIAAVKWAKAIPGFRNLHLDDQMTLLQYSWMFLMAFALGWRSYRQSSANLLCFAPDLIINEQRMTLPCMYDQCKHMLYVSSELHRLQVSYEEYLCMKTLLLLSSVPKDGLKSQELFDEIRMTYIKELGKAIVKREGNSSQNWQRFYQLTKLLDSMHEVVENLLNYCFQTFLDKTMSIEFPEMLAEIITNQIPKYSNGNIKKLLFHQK

C=CC(=O)CC
inactive: Potency [1] | outcome [2] | outcome [3] | outcome [4] | outcome [5] | outcome [6] | outcome [7] | outcome [8] | outcome [9] | outcome [10] | outcome [11] | outcome [12] | outcome [13] | outcome [14]

CC(=O)OC1CCC(C(C)(C)C)CC1 (centres undefined)
inactive: Potency [1] | Potency [15] | outcome [3] | outcome [16] | outcome [4] | outcome [5] | outcome [6] | outcome [7] | outcome [8] | outcome [9] | outcome [10] | outcome [12] | outcome [13] | outcome [17] | Potency [18] | outcome [19]

CCO/C=C1\N=C(c2ccccc2)OC1=O
inactive: Potency [1] | outcome [2] | outcome [3] | Potency [20] | outcome [4] | outcome [5] | outcome [6] | outcome [7] | outcome [9] | outcome [10] | outcome [11] | outcome [12] | outcome [13] | outcome [14] | Potency [18]

CCOC(=O)CC
inactive: Potency [1] | outcome [2] | outcome [3] | Potency [20] | outcome [4] | outcome [5] | outcome [6] | outcome [7] | outcome [8] | outcome [9] | outcome [10] | outcome [12] | outcome [13] | outcome [17] | outcome [14]

CCCCCCCCCCCCCCCCN(C)C
inactive: activation [1] -4.5% [at 8.3 µM] | activation [15] 2.36% [at 8.08 µM] | activity, negative = cytotoxicity [3] -13.5% [at 8.08 µM] | fluorescence, relative to Rose Bengal [4] 0.017% [at 3.72 µM] | fluorescence, % of fluorescein control [5] -0.0084% [at 3.72 µM] | fluorescence, % of triamterene [6] -0.0322% [at 3.72 µM] | fluorescence, % of fluorescent control [7] -0.181% [at 3.72 µM] | fluorescence, % of fluorescein [8] 0.0696% [at 3.72 µM] | fluorescence, % of fluorescent control [9] -0.0334% [at 3.72 µM] | activity change [10] 0.0487% [at 3.72 µM] | fluorescence, % of fluorescent control [11] 0.0064% [at 3.72 µM] | fluorescence, % of Rose Bengal [12] -0.0248% [at 3.72 µM] | fluorescence, % of fluorescent control [13] -0.0345% [at 3.72 µM] | fluorescence, % of fluorescein control [17] 0.006% [at 3.72 µM] | activity change, negative = inhibition [19] -19.5% [at 7.04 µM]

CCCOc1ccc(C(=O)OCCN(CC)CC)cc1N
inactive: Potency [1] | outcome [2] | outcome [3] | outcome [16] | Potency [20] | outcome [4] | outcome [5] | outcome [6] | outcome [7] | outcome [9] | outcome [10] | outcome [11] | outcome [12] | outcome [13] | Potency [18] | outcome [19]

CCCCCCCCCCCCCCCC/C=C/C1CC(=O)OC1=O (centres undefined)
inactive: Potency [1] | Potency [15] | outcome [3] | outcome [16] | outcome [4] | outcome [5] | outcome [6] | outcome [7] | outcome [8] | outcome [9] | outcome [10] | outcome [11] | outcome [12] | outcome [13] | outcome [17] | outcome [14] | Potency [18]

CC(C)=CCC/C(C)=C\C#N
inactive: Potency [1] | outcome [2] | outcome [3] | outcome [16] | outcome [4] | outcome [5] | outcome [6] | outcome [7] | outcome [8] | outcome [9] | outcome [10] | outcome [11] | outcome [12] | outcome [13] | outcome [14] | Potency [18]
